# Source: ChEMBL document CHEMBL1961873, “Compounds: GSK PKIS; Assays: Nanosyn kinase panel” (2012)
# What was measured:
# [1] = target: Dual specificity protein kinase CLK3 (Homo sapiens) (UniProt P49761); conditions: at 1 µM;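 further: each value is the mean inhibition of CLK3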
# [2] = target: Dual specificity tyrosine-phosphorylation-regulated kinase 1A (Homo sapiens) (UniProt Q13627); conditions: at 0.1 µM
# [3] = target: Dual specificity tyrosine-phosphorylation-regulated kinase 1A (Homo sapiens) (UniProt Q13627); conditions: at 1 µM
# [4] = target: Dual specificity tyrosine-phosphorylation-regulated kinase 1B (Homo sapiens) (UniProt Q9Y463); conditions: at 0.1 µM
# [5] = target: Dual specificity tyrosine-phosphorylation-regulated kinase 1B (Homo sapiens) (UniProt Q9Y463); conditions: at 1 µM
# [6] = target: T1, Dual specificity tyrosine-phosphorylation-regulated kinase 2 (Homo sapiens) (UniProt Q92630); conditions: at 0.1 µM
# T1 sequence (whole entry): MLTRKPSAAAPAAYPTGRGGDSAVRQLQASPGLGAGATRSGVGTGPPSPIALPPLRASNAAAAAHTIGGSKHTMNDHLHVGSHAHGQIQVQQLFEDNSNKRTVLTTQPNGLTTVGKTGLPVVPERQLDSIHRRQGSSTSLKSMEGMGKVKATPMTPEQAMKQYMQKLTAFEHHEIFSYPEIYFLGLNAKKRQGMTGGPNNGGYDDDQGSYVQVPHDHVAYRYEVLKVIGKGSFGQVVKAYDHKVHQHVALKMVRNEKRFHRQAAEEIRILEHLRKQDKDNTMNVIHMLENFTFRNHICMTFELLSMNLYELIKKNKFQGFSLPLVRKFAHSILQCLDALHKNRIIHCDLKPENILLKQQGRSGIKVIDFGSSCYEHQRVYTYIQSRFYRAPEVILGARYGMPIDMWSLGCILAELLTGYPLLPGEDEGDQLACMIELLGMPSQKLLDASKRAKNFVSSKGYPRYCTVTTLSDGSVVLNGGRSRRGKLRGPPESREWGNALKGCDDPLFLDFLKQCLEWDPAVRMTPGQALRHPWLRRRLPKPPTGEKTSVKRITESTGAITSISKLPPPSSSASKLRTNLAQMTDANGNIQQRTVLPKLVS
# [7] = target: T1, Dual specificity tyrosine-phosphorylation-regulated kinase 2 (Homo sapiens); conditions: at 1 µM
# [8] = target: Glycogen synthase kinase-3 alpha (Homo sapiens) (UniProt P49840); conditions: at 0.1 µM
# [9] = target: Glycogen synthase kinase-3 alpha (Homo sapiens) (UniProt P49840); conditions: at 1 µM
# [10] = target: Glycogen synthase kinase-3 beta (Homo sapiens) (UniProt P49841); conditions: at 0.1 µM
# [11] = target: Glycogen synthase kinase-3 beta (Homo sapiens) (UniProt P49841); conditions: at 1 µM
# [12] = target: Homeodomain-interacting protein kinase 1 (Homo sapiens) (UniProt Q86Z02); conditions: at 0.1 µM
# [13] = target: Homeodomain-interacting protein kinase 1 (Homo sapiens) (UniProt Q86Z02); conditions: at 1 µM
# [14] = target: T2, Homeodomain-interacting protein kinase 4 (Homo sapiens) (UniProt Q8NE63); conditions: at 0.1 µM
# T2 sequence (whole entry): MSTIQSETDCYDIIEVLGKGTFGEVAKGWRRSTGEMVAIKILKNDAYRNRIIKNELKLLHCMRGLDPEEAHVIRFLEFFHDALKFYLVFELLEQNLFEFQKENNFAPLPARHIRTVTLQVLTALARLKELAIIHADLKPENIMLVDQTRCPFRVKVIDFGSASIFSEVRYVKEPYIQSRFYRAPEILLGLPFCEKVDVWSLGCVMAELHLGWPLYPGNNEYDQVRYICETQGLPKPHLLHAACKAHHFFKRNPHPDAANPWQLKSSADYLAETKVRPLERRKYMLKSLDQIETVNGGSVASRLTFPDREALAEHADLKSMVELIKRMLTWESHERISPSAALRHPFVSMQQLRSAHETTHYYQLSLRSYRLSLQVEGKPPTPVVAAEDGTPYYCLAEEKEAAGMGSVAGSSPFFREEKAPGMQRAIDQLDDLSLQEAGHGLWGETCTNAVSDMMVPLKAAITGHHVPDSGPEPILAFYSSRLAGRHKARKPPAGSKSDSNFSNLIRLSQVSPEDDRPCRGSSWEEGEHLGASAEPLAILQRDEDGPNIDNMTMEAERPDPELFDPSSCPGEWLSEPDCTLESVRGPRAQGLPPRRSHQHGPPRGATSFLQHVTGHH
# [15] = target: T2, Homeodomain-interacting protein kinase 4 (Homo sapiens); conditions: at 1 µM
# [16] = target: Mitogen-activated protein kinase 9 (Homo sapiens) (UniProt P45984); conditions: at 0.1 µM
# [17] = target: Mitogen-activated protein kinase 9 (Homo sapiens) (UniProt P45984); conditions: at 1 µM
# [18] = target: Mitogen-activated protein kinase 1 (Homo sapiens) (UniProt P28482); conditions: at 0.1 µM
# [19] = target: Mitogen-activated protein kinase 1 (Homo sapiens) (UniProt P28482); conditions: at 1 µM
# [20] = target: Mitogen-activated protein kinase 3 (Homo sapiens) (UniProt P27361); conditions: at 0.1 µM;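 further: each value is a mean inhibition figure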
# Mitogen-activated protein kinase 3 (Homo sapiens), sequence (P27361 whole entry): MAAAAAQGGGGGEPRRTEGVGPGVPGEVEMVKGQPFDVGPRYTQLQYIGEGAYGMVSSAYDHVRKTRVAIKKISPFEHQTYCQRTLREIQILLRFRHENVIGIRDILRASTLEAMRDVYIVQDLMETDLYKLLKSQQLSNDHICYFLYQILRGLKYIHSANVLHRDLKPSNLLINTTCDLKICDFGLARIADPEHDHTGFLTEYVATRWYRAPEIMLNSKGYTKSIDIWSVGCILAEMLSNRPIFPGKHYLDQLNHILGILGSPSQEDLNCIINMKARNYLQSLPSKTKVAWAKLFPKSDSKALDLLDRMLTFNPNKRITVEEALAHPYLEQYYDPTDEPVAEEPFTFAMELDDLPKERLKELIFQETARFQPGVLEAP
# Homeodomain-interacting protein kinase 1 (Homo sapiens), sequence (Q86Z02 whole entry, looked up): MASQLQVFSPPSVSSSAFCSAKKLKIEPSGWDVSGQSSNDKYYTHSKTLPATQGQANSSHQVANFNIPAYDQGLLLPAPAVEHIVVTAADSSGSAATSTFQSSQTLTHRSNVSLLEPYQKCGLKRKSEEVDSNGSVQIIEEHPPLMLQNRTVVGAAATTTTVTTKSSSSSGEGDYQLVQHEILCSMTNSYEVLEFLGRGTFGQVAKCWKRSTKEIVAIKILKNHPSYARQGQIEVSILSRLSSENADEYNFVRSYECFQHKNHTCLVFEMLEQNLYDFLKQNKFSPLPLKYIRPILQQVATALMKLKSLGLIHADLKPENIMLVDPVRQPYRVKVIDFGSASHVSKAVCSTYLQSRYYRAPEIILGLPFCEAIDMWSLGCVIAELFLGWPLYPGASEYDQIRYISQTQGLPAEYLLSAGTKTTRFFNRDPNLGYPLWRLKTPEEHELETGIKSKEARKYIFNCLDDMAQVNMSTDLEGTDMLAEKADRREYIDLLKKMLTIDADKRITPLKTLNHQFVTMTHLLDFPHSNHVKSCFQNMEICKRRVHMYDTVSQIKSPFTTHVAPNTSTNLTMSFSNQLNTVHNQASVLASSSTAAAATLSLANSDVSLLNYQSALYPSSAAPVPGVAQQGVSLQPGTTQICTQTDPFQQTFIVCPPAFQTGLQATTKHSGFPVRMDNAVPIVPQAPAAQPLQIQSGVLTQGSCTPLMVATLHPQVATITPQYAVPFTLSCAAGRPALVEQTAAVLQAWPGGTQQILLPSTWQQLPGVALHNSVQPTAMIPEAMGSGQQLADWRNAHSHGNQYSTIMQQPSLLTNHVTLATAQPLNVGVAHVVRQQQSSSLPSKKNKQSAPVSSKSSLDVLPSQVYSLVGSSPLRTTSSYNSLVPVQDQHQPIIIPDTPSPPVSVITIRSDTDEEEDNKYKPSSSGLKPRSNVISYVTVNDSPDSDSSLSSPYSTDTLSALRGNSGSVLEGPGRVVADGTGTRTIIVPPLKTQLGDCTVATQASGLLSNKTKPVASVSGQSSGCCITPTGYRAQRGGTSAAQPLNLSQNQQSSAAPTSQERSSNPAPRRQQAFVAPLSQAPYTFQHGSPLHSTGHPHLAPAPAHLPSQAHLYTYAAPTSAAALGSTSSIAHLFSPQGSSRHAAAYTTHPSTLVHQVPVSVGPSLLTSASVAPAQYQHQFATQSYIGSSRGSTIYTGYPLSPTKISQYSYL
# Dual specificity tyrosine-phosphorylation-regulated kinase 1B (Homo sapiens), sequence (Q9Y463 whole entry, looked up): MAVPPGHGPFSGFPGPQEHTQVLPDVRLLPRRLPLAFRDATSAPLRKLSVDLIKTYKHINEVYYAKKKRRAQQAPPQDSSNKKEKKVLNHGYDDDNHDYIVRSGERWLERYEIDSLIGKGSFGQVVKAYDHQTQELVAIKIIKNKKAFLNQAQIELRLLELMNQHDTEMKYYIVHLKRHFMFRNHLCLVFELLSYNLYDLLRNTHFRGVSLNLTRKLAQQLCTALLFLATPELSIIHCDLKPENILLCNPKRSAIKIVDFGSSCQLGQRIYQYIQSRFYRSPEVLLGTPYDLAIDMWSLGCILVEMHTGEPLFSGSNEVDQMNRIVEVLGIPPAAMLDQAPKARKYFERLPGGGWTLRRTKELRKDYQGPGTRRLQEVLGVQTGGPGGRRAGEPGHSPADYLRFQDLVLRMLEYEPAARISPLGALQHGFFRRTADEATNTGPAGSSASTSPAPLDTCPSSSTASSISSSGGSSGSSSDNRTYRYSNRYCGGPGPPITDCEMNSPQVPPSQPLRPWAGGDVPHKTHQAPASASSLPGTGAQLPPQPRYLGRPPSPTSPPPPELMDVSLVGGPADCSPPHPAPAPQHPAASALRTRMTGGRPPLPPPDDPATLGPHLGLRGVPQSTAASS
# Mitogen-activated protein kinase 1 (Homo sapiens), sequence (P28482 whole entry): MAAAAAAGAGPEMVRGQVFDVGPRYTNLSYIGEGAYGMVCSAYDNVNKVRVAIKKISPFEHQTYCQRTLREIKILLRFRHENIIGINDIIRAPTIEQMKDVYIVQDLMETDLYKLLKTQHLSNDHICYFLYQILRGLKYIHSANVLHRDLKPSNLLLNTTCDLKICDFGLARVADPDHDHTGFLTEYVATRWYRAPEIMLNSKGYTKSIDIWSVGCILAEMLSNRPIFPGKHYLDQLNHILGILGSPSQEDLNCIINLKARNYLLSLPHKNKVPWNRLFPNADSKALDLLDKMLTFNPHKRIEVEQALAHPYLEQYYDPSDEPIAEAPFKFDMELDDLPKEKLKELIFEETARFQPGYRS
# Mitogen-activated protein kinase 9 (Homo sapiens), sequence (P45984 whole entry, looked up): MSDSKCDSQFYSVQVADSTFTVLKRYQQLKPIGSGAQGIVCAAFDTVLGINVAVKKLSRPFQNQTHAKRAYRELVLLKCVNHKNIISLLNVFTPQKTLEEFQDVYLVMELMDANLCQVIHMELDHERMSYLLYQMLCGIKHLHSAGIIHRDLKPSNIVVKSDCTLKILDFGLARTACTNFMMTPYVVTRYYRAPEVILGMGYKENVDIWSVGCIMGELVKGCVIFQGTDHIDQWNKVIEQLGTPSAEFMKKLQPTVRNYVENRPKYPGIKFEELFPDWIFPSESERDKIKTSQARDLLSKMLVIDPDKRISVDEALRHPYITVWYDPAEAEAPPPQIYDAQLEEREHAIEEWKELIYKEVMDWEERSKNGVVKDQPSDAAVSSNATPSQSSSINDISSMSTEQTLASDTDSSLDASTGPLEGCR
# Dual specificity protein kinase CLK3 (Homo sapiens), sequence (P49761 whole entry, looked up): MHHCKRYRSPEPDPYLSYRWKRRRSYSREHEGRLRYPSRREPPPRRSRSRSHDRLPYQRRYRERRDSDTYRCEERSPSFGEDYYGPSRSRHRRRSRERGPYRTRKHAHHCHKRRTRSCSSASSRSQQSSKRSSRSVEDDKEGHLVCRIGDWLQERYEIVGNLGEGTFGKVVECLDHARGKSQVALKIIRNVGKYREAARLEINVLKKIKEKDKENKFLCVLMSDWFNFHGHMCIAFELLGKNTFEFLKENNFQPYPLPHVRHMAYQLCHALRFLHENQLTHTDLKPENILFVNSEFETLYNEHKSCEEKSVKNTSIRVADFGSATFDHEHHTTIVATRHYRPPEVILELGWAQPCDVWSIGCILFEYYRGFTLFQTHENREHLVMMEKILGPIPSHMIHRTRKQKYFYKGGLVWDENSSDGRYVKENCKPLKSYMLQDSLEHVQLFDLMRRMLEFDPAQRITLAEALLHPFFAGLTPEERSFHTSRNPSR
# Glycogen synthase kinase-3 beta (Homo sapiens), sequence (P49841 whole entry, looked up): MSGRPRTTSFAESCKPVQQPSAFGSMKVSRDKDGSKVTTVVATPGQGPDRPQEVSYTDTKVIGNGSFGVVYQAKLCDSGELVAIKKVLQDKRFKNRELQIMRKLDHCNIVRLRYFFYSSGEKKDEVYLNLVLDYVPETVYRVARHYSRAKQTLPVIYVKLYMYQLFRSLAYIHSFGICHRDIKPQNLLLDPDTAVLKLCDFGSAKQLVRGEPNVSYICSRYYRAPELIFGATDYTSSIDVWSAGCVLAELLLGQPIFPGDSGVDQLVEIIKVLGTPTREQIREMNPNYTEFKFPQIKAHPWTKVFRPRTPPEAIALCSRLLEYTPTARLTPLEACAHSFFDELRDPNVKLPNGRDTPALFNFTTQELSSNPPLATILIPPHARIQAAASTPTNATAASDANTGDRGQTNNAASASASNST
# Glycogen synthase kinase-3 alpha (Homo sapiens), sequence (P49840 2-483 limits assumed): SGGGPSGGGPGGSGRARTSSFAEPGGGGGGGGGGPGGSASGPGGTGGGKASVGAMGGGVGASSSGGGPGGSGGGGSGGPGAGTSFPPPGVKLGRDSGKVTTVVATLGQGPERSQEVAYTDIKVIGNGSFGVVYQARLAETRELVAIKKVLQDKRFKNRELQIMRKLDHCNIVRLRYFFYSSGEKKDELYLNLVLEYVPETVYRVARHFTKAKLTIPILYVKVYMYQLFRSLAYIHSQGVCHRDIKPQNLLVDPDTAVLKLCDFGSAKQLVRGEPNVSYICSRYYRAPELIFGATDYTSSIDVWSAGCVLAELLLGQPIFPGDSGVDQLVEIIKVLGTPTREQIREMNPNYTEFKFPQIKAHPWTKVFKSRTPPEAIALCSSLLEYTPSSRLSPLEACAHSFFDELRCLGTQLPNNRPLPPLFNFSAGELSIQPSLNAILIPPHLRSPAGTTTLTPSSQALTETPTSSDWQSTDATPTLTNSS
Structure (SMILES),inhibition [1],inhibition [2],inhibition [3],inhibition [4],inhibition [5],inhibition [6],inhibition [7],inhibition [8],inhibition [9],inhibition [10],inhibition [11],inhibition [12],inhibition [13],inhibition [14],inhibition [15],inhibition [16],inhibition [17],inhibition [18],inhibition [19],inhibition [20]
CCn1c(-c2nonc2N)nc2c(C#CC(C)(C)O)ncc(OC3CCNCC3)c21,0.2%,1.61%,-0.11%,0.14%,1.34%,2.3%,3.89%,12.3%,48.9%,10%,51.8%,0.21%,4.91%,1.04%,2.64%,4.13%,6.93%,4.51%,7.43%,4.27%
COc1ccc(-c2oc3ncnc(N)c3c2-c2ccc(NC(=O)Nc3cc(C(F)(F)F)ccc3F)cc2)cc1,4.8%,0.67%,2.07%,-0.07%,2.26%,1.92%,5.52%,3.93%,17.3%,3.17%,15.2%,13.5%,62%,68.7%,88.8%,7.38%,19.9%,7.13%,6.23%,3.48%
CC(C)COC(=O)c1ccc2c(c1)/C(=C/Nc1ccc(S(N)(=O)=O)cc1)C(=O)N2,11.4%,11.9%,57%,12%,53.9%,1.28%,22.4%,34.8%,80.6%,36.1%,82.7%,-0.11%,16.8%,-0.32%,16.9%,0.47%,10.8%,2.73%,31.3%,1.07%
NS(=O)(=O)c1ccc(N/N=C2\C(=O)Nc3ccc4ncccc4c32)cc1,15%,18.6%,61.6%,13%,54.8%,6.76%,35.7%,55.3%,80.9%,53.5%,80.2%,19.7%,64.7%,6.71%,40%,6.07%,33.7%,14.9%,55.5%,6.45%
NS(=O)(=O)c1ccc(Nc2ncc(-c3ccccc3)o2)cc1,6.65%,6.93%,16%,5.92%,12.5%,2.13%,8.68%,12.9%,43.4%,11.4%,35.4%,9.46%,28.8%,6.48%,24.3%,1.48%,7.69%,2.91%,3.4%,2.41%
Nc1nc(-c2cccc(Cl)c2)c(-c2ccc3ncccc3n2)s1,3.8%,6.62%,31.8%,-0.12%,12.7%,3.16%,5.31%,3.74%,11.2%,2.21%,7.52%,2.34%,6.93%,2.76%,13.9%,5.19%,13.9%,6.28%,6.55%,5.26%
CCN(CC)S(=O)(=O)c1ccc(OC)c(Nc2ncc(-c3ccccc3)o2)c1,8.6%,1.08%,10.9%,1.93%,14.7%,1.64%,6.15%,0.34%,2.7%,0.79%,3.89%,1.49%,10.2%,2.17%,17.8%,2.31%,1.02%,-1.7%,-0.08%,1.68%
CCn1cc(-c2ccnc3[nH]ccc23)c(-c2cccc(NC(=O)Nc3ccc(OCc4ccccc4)cc3)c2)n1,-1.48%,-3.22%,-2.65%,-1.6%,-0.5%,-0.82%,-4.73%,2.29%,3.64%,1.77%,3.94%,-3.5%,-1.09%,-1.8%,-0.81%,0.84%,1.92%,1.51%,0.25%,1.98%
COc1cc2ncn(-c3cc(OCc4ccccc4C(F)(F)F)c(C(=O)N(C)C)s3)c2cc1OC,0.45%,0.01%,0.74%,0.5%,0.22%,-0.27%,2.19%,0.04%,1.19%,0.03%,1.99%,-1.93%,-0.02%,-0.52%,2.66%,1.07%,2.1%,-1.73%,0.92%,-0.18%
Fc1cccc(COc2ccc(Nc3ncnc4sc(-c5ccco5)cc34)cc2Cl)c1,0.86%,3.24%,4.83%,-1.92%,0.72%,3.21%,0.35%,3.67%,6.09%,2.77%,4.97%,-0.44%,5.88%,2.99%,5.88%,1.05%,0.94%,5.22%,5.78%,2.39%
CCN1CCC(CC(=O)Nc2n[nH]c3nnc(-c4cccc(F)c4F)cc23)CC1,2.16%,10.4%,53.1%,7.85%,46.9%,1.7%,5.64%,88.8%,93.9%,85%,94.4%,-3.8%,8.59%,0.11%,3%,2.02%,-0.48%,4.04%,2.72%,3.44%
Fc1ccc(-c2cc(-c3c[nH]nc3-c3ccccn3)ccn2)cc1,0.54%,2.96%,5.69%,-1.65%,-0.27%,3.36%,4.06%,2.14%,2.16%,1.39%,2.88%,1.57%,0.95%,1.68%,4.16%,3.65%,11.3%,6.73%,5.51%,6.42%
COC(=O)c1sc(-n2cnc3cc(OC)c(OC)cc32)cc1OCc1ccccc1C(F)(F)F,0.53%,1.62%,3.44%,-1.47%,-1.98%,3.48%,4.12%,1.51%,4.48%,-0.28%,3.49%,-2.18%,-0.46%,-0.74%,1.47%,3.59%,6.58%,4.72%,5.29%,3.25%
